± gives the standard deviation of the averaged measurements. The full ranking holds about 25,000 sequences; the median of “ln(normalized median fluorescence intensity)” is about 10, and the highest 2% start at about 12. What follows is part of a selection rich in the highest values, with near analogues and random picks from the rest.
tested on: PfAP2-G AP2 domain (GST-tagged); assay: gcPBM binding intensity (ln(normalized median fluorescence intensity)); higher = stronger DNA binding
Outline: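 Each value is the highest Masliner-normalised natural-log median intensity across replicate spots of either orientation of a probe. The probes were primer-extended double-stranded 36-bp intergenic genomic sequences on an Agilent 4 × 180k array, alongside negative controls, exposed for 1 h to GST-tagged P. falciparum DNA-binding domains expressed in E. coli. Bound protein was picked up with Alexa488 anti-GST antibody and scanned at 488 nm.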

| Sequence | gcPBM binding intensity (ln) |
| --- | --- |
| GTTAATATTTTTGGGGGTACTTAAAAAAAAAAAAAA [XGTACX_site1477] | 11.7 ± 0.91 |
| TCCTCTTTTATTTTTACACACGCGTAAACATATATA [CACACA_site667] | 10.5 ± 0.4 |
| TTTATTTATTTTTAACGTACGCACACATATAAATAT [XGTACX_site4042] | 11.4 ± 0.72 |
| TGTAGTTTTTATTTATGTACGCATAACATAATTTAA [XGTACX_site104] | 11.6 ± 0.7 |
| TATAATGAACATATGTGTACATATATTTTTTAAATT [XGTACX_site8736] | 11.4 ± 0.72 |
| ATGTATATATATTTGTGTACATATTTAGGAAATAAA [XGTACX_site2904] | 11.6 ± 1 |
| ATAAAGAAAAGGAACACACAAATATGTAAATATGTA [CACACA_site6356] | 10.06 ± 0.085 |
| ATGAATATAAAATATACACACTTATATATCGAATGA [CACACA_site6240] | 9.79 ± 0.13 |
| TTAAAAATTATGGATACACACATATATATATATATT [CACACA_site2383] | 10.2 ± 0.2 |
| TAATTGTACGCCAATACACACAGAATTAGAATGTAG [CACACA_site102] | 11.8 ± 1.3 |
| TATATATATATGTGTACACAATTTATCTGTATTTAT [CACACA_site5945] | 11.8 ± 0.93 |
| AAAAAAAAAAAAAAAAGTACACACTTTTGCCTACAT [XGTACX_site6583] | 11.6 ± 0.86 |
| CAAACCTATATACAAACATGCAATCCACATATTGGT [TGCATGCA_site756] | 9.99 ± 0.13 |
| ATAACAAATATGATAGCATGCTACATATTACAACTT [TGCATGCA_site524] | 9.71 ± 0.16 |
| TCCTCTTCAATATATATATATTATAAATAAATAAAT [CACACA_negctrl_site1756] | 9.91 ± 0.38 |
| AGTATACTCGGACACACACACACATATATATATATA [CACACA_site5031] | 11.1 ± 0.51 |
| AAAAAATAATTGAAGTGTACGTACAATGATTTTACT [XGTACX_site7663] | 11.8 ± 1.1 |
| ATATATATATATATATGTACATATACACATGTGTGC [XGTACX_site168] | 11.2 ± 0.55 |
| ATATATATATATATATGTACTAAATATTCATCCTTA [XGTACX_site6039] | 11 ± 0.65 |

| Sequence | gcPBM binding intensity (ln) |
| --- | --- |
| GTCTTAAAAATTAAAACACACGTTCACTTTCATATT [CACACA_site5803] | 10.05 ± 0.021 |
| AAAAATGTATGTATGGTGCAGTATTCATATCATTTT [GTGCAC_site9458] | 10.03 ± 0.021 |
| AAAAACGATTAATGTGTACACACATAGTTATAAACA [CACACA_site8659] | 11.7 ± 1.2 |
| TCTTTTAAACAGTACACACACACATATATATATATA [CACACA_site924] | 11.2 ± 0.69 |
| ATATGTATTAAGTGTACACATATAATGTATTTTGTT [CACACA_site4177] | 11.6 ± 0.92 |
| AAAAGAAAAGAGAGGAGTACAAAATATAATTATCTA [XGTACX_site5172] | 11.3 ± 0.76 |
| ATATATATTTATATATGTACATATTTTTGTGTATTT [XGTACX_site1183] | 11.3 ± 0.79 |
| ACATAATAAAAATAAATTCATAAGTAAATAAATAAA [TGCATGCA_negctrl_site186] | 9.88 ± 0.24 |
| ATTAAAAAAATATACGCACACAAAATGTAATAACAA [CACACA_site2439] | 10.4 ± 0.21 |
| GTGAAATTATTTCCGTGTACACATAAATATATATTT [XGTACX_site3989] | 11.8 ± 0.99 |
| TATGTATAAAAATAATGTACAAAATATATTATATGT [XGTACX_site2794] | 10.9 ± 0.4 |
| ACTATTTTAAAAATATGTACATACGTTGTAATTTAA [XGTACX_site7999] | 11.4 ± 0.83 |
| AATATGACGTAGTGGTGTACACACATGGTACCTTTA [XGTACX_site3147] | 11.7 ± 0.83 |
| TATATTACTTTGTGTTGTACGGAAATATATATATAT [XGTACX_site4309] | 11.3 ± 0.94 |
| AAATTTTAAATAGTATGTACGTATGAAATATATATG [XGTACX_site7511] | 11.4 ± 0.79 |
| TATATCATCATGTATGTACACACATACATATATTAT [CACACA_site8387] | 11.2 ± 0.72 |
| ATTTTTTTACAAAAATGTACACATGAAATATGTAAT [XGTACX_site1372] | 11.3 ± 0.69 |
| AAAAAAAAAAAATGTGCACACGCGTACACCCAAAAA [CACACA_site8614] | 11.7 ± 0.77 |
| TATATATATATATATACACACATTTTTAATGATAAA [CACACA_site2695] | 10.1 ± 0.37 |

| Sequence | gcPBM binding intensity (ln) |
| --- | --- |
| AAAACAAATGAGTACACACACATAAAAGTTGAAAAT [CACACA_site6238] | 11.8 ± 1.3 |
| TCTTCATTTTTATGTGCATGTAAAATTTTTTTTTTT [TGCATGCA_site963] | 10.2 ± 0.19 |
| TGTGTCAAATAATTAATGTCATATATATTTTGTATA [CACACA_negctrl_site1479] | 9.675 ± 0.078 |
| TTTTATACATAAATGTGTACGTATATATAATGAATT [XGTACX_site2762] | 11.7 ± 1 |
| ATTAAAAAAAAAAAAAAAAAACAAAAAAAAAAAAAA [CACACA_negctrl_site1187] | 9.62 |
| TTTGTTGGTATGGTTACACACATTTAGGAAATAAAA [CACACA_site1411] | 10.4 ± 0.34 |
| ATATATACTATAATAGTGCATTAAAAAAGTAAAAAT | 10.2 ± 0.25 |
| GAAATGTGTAGACACGCACACACAAAAAAATATATA [CACACA_site2912] | 10.2 ± 0.34 |
| AAAGTATAAATAAATACACACATATTTATTTATATA [CACACA_site7375] | 9.96 ± 0.2 |
| ACATAAATAATAAAAACACACATATGTACATATATA [CACACA_site1913] | 11.3 ± 0.79 |
| TTTTTTTTTTTTTTTACACACACAAAATATTATATG [CACACA_site2471] | 9.99 ± 0.38 |
| TCATATATATTATACACACACATATATAAATATATA [CACACA_site967] | 10 ± 0.23 |
| TGTATTATTAATATTTGTACGTAATAATAAAAACAT [XGTACX_site3716] | 11.5 ± 1 |
| AAAAATATAATATAATGTACACAAAAAAAAAAAATC [XGTACX_site1427] | 11.4 ± 0.71 |
| ATCTTAGTTGAAATATAGAATTTATAATAAAAGTTA [GTGCAC_negctrl_site122] | 9.595 ± 0.064 |
| GTAGGTGTTTTTGGTTGTACATATAAATATATATAC [XGTACX_site3380] | 11.3 ± 0.8 |
| AATACAATAAAAAAAAGTACACATGTATAAAAAATT [XGTACX_site8270] | 11.6 ± 0.8 |
| TGCTATAATTTATATACACACAAATATATACGCATA [CACACA_site4096] | 10 ± 0.14 |
| TTTTTATTTTTGTAGTGTACTTTATTTTTTTTGTTT [XGTACX_site8887] | 11.6 ± 0.91 |
